Assay results from the supplement of paper PMC9117331.

Columns and labels:
Conditions in all cases: 0.5 µM; time after treatment 48 h; PC9 signalome
[1] = tested on: PC9; experiment: AKT reporter activity score (signed KS statistic vs DMSO) (signed KS statistic (-1 to 1)); higher = stronger activation of the pathway reporter relative to DMSO
[2] = tested on: PC9; experiment: RAR reporter activity score (signed KS statistic vs DMSO) (signed KS statistic (-1 to 1)); higher = stronger activation of the pathway reporter relative to DMSO
[3] = tested on: PC9; experiment: PKC reporter activity score (signed KS statistic vs DMSO) (signed KS statistic (-1 to 1)); higher = stronger activation of the pathway reporter relative to DMSO
[4] = tested on: PC9; experiment: PKA reporter activity score (signed KS statistic vs DMSO) (signed KS statistic (-1 to 1)); higher = stronger activation of the pathway reporter relative to DMSO
[5] = tested on: PC9; experiment: p38 reporter activity score (signed KS statistic vs DMSO) (signed KS statistic (-1 to 1)); higher = stronger activation of the pathway reporter relative to DMSO
[6] = tested on: PC9; experiment: HIF reporter activity score (signed KS statistic vs DMSO) (signed KS statistic (-1 to 1)); higher = stronger activation of the pathway reporter relative to DMSO
[7] = tested on: PC9; experiment: ERK reporter activity score (signed KS statistic vs DMSO) (signed KS statistic (-1 to 1)); higher = stronger activation of the pathway reporter relative to DMSO
[8] = tested on: PC9; experiment: JNK reporter activity score (signed KS statistic vs DMSO) (signed KS statistic (-1 to 1)); higher = stronger activation of the pathway reporter relative to DMSO
[9] = tested on: PC9; experiment: WNT reporter activity score (signed KS statistic vs DMSO) (signed KS statistic (-1 to 1)); higher = stronger activation of the pathway reporter relative to DMSO
[10] = tested on: PC9; experiment: NFkB reporter activity score (signed KS statistic vs DMSO) (signed KS statistic (-1 to 1)); higher = stronger activation of the pathway reporter relative to DMSO
[11] = tested on: PC9; experiment: YAP/TAZ reporter activity score (signed KS statistic vs DMSO) (signed KS statistic (-1 to 1)); higher = stronger activation of the pathway reporter relative to DMSO

Structure (SMILES): CC[C@@H]1/C=C/C=C/C[C@H](C)[C@H](O)[C@](C)(O)C(=O)[C@H](C)[C@@H](O)[C@H](C)C(=O)[C@H](C)[C@@H](O)[C@H](C)/C=C/C(=O)O[C@H]2[C@@H](C)[C@@H](CC1)O[C@@]1(CC[C@@H](C)[C@@H](C[C@H](C)O)O1)[C@@H]2C [Oligomycin A]
- AKT reporter activity score [1]: -0.252
- RAR reporter activity score [2]: 0.0549
- PKC reporter activity score [3]: 0.0686
- PKA reporter activity score [4]: -0.0505
- p38 reporter activity score [5]: -0.305
- HIF reporter activity score [6]: 0.335
- ERK reporter activity score [7]: 0.114
- JNK reporter activity score [8]: 0.0667
- WNT reporter activity score [9]: 0.138
- NFkB reporter activity score [10]: 0.0911
- YAP/TAZ reporter activity score [11]: 0.161
